# The list is not random: actives were taken first. Their share in the collection is about 1.2%.
# GSH bead fluor = compound fluorescence on glutathione beads, profiling panel, artefact control, biophysical, 488/530 nm, flow cytometry. GSH beads flow cytometry, compound fluorescence 488/530 nm; stronger effect = higher value. fluorescence (KMESF) at 10 µM. 190,000 tested, 0.25% active. AID 1776, 2009; in the data active = fluorescence above about 89;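 also: glutathione beads carrying GST-tagged Bcl family fusion proteins plus one bare bead set; values are compound well signal with DMSO vehicle wells as background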
# RGS7-Gao = RGS7-Galphao binding modulators, primary screen, biochemical, multiplexed bead flow cytometry | Guanine nucleotide-binding protein G(o) subunit alpha (Homo sapiens), P09471 | actives lie on both sides | binding response (% of control), % at 10 µM | 220,000 tested, 0.35% active | AID 1439, 2008; in the data active = binding response below about 49% or above about 150%; inconclusive = no clear call, values can overlap the other calls; inactive = in between;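 also: fluorescent Galphao held in activated GDP-AlF4 state binding bead-coupled RGS7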
# Target sequence (P09471 whole entry, looked up): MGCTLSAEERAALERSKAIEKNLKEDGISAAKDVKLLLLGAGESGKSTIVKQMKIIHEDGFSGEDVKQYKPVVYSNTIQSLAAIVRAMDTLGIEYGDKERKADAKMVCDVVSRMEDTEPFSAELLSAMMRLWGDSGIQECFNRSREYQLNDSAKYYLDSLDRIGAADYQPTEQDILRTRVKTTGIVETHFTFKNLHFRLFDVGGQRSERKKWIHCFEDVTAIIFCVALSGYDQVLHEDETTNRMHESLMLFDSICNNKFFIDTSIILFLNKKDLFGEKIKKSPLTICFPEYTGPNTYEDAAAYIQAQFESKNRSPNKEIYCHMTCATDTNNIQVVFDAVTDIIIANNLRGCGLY
# Avidin fluor = green autofluorescence of compounds with avidin beads – biophysical, 488/530 nm, flow cytometry, artefact control, profiling panel | compound fluorescence 488/530 nm; stronger effect = higher value | fluorescence (KMESF) at 10 µM | 220,000 tested, 0.38% active; in the data active = fluorescence above about 47
# RGS16-Gao = modulators of RGS16 binding to Galphao, primary screen, biochemical, human proteins, multiplexed bead flow cytometry. AID 1441, 2008. binding response (% of control), % at 10 µM. 220,000 tested, 0.38% active. Regulator of G-protein signaling 16 (Homo sapiens) + Guanine nucleotide-binding protein …. bead-based flow cytometry RGS16-Galphao binding, fluorescence; actives lie on both sides;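 also: Galphao activated by GDP with aluminum fluoride before binding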
# Target sequence (O15492 whole entry, looked up): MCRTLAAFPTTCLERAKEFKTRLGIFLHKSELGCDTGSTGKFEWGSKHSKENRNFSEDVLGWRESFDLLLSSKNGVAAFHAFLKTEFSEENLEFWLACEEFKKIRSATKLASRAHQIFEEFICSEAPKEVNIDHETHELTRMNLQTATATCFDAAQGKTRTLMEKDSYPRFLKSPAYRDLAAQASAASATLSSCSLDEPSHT
# Target sequence (P09471 whole entry, looked up): as the sequence (P09471 whole entry, looked up) above
# RGS8-Gao = RGS8-Galphao binding modulators, primary screen, biochemical, multiplexed bead flow cytometry; Guanine nucleotide-binding protein G(o) subunit alpha (Homo sapiens), P09471; actives lie on both sides; response (percent of control binding), % at 10 µM; 220,000 tested, 0.34% active; in the data active = response below about 60% or above about 140%; inactive = in between;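 also: Galphao activated as the GDP aluminium fluoride complex binding bead-coupled RGS8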
# RGS4-Gao reg = modulators of RGS4 binding to Galphao, primary screen, biochemical, multiplexed bead flow cytometry. Guanine nucleotide-binding protein G(o) subunit alpha (Homo sapiens), P09471. actives lie on both sides. binding response (% of control), % at 10 µM. 220,000 tested, 0.33% active; in the data active = binding response below about 49% or above about 150%; inactive = in between;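 also: fluorescent Galphao activated with aluminum fluoride binding bead-coupled RGS4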
# RGS4-Gao HTS = modulators of RGS–Galpha-o binding, primary screen, biochemical, multiplexed beads, flow cytometry, RGS4/7/8/16/19; RGS4–Galpha-o binding response, % at 10 µM; 1,600 tested, 99% active; multiplexed bead flow cytometry; shares compounds with RGS16-Gao;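 also: fluorescently labeled Galpha-o bound to GDP with aluminium fluoride binding biotinylated RGS beads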
# Biotin-avidin = disruption of biotin probe capture by avidin, counter-screen for RGS protein interaction modulators, biochemical, flow cytometry, bead-based; shares compounds with RGS16-Gao; streptavidin beads, fluorescein-biotin binding; inhibition, % at 10 µM; 1,700 tested, under 10 active;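 active = inhibition above 50%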;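 also: median green fluorescence of gated singlet beads compared with DMSO control wells; 0% = DMSO wells and 100% = complete loss of bead fluorescence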
# RGS8-Gao confirm = RGS8-Galphao binding modulators, confirmation, biochemical, multiplexed bead flow cytometry, single concentration; binding response (% of control), % at 10 µM; 1,700 tested, 3% active; bead-based flow cytometry RGS8-Galphao binding, fluorescence; actives lie on both sides; shares compounds with RGS16-Gao; in the data active = binding response below about 72% or above about 130%; inactive = in between;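 also: Galphao activated as GDP AlF4 complex before binding bead RGS8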
# RGS7-Gao confirm = RGS7-Galphao binding modulators, confirmation, biochemical, multiplexed bead flow cytometry, single concentration; shares compounds with RGS16-Gao; 1,700 tested, 7.8% active; response (percent of control binding), % at 10 µM; bead-based flow cytometry RGS7-Galphao binding; actives lie on both sides; in the data active = response below about 75% or above about 130%; inactive = in between;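 also: fluorescent Galphao activated with GDP and aluminum fluoride binding bead-coupled RGS7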
# RGS16-Gao single = modulators of RGS16-Galphao protein binding, confirmation, biochemical, single concentration, multiplexed bead flow cytometry; 1,700 tested, 4% active; response (% of control binding), % at 10 µM; shares compounds with RGS16-Gao; bead-based flow cytometry; actives lie on both sides; in the data active = response below about 74% or above about 130%; inactive = in between;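 also: Galphao activated as the GDP aluminium fluoride complex binding bead-coupled RGS16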
# RGS4-Gao single = modulators of RGS4-Galphao protein binding, confirmation, biochemical, single concentration, multiplexed bead flow cytometry. 1,700 tested, 4% active. actives lie on both sides. shares compounds with RGS16-Gao. binding response (% of control), % at 10 µM; in the data active = binding response below about 74% or above about 130%; inactive = in between
# RGS19-Gao single = regulators of RGS19-Galphao binding, confirmation, biochemical, single point, multiplexed bead flow cytometry | response (percent of control binding), % at 10 µM | shares compounds with RGS16-Gao | bead-based flow cytometry RGS19-Galphao binding; actives lie on both sides | 1,700 tested, 5% active; in the data active = response below about 50% or above about 160%; inactive = in between;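 also: 100% = no compound control and 0% = blank background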
# Numbers without * were called inactive; i = inactive; u = inconclusive; x = not tested or not shown; [ ] = dose if it differs, or a comment. Unless noted, no rule for the calls is given here.
SMILES,GSH bead fluor,RGS7-Gao,Avidin fluor,RGS16-Gao,RGS8-Gao,RGS4-Gao reg,Biotin-avidin,RGS8-Gao confirm,RGS7-Gao confirm,RGS16-Gao single,RGS4-Gao single,RGS19-Gao single,others
COc1ccccc1NC(=S)N(CCN1CCCCCC1)Cc1cccs1,21,103,11,99,98,99,x,x,x,x,x,x,
N#Cc1cc(-c2ccccc2)cnc1Sc1ccc(Cl)cc1,23,101,8,103,99,100,x,x,x,x,x,x,
CCOc1ccccc1N1CC(C(=O)Nc2ccc3c(c2)OCCO3)CC1=O (stereo unspecified),12,u,10,101,101,99,x,x,x,x,x,x,
O=c1cc(O)nc(-c2ccc(Cl)cc2)s1,13,104,12,97,96,99,x,x,x,x,x,x,
O=C(c1c(Cl)nc2sccn12)N1CCN(c2cccc(Cl)c2)CC1,39,99,7,103,99,101,x,x,x,x,x,x,
CCN(CC)C(=S)Nc1c(C)n(C)n(-c2ccccc2)c1=O,12,98,3,93,100,99,x,x,x,x,x,x,
COc1ccc(OC)c(NS(=O)(=O)c2ccc(Cl)nc2)c1,6,101,0,87,96,100,x,x,x,x,x,x,
CSCC[C@H](NC(=O)Nc1ccc(OC(F)(F)F)cc1)C(=O)O,x,u,5,48,55*,61,0,102,99,98,102,97,RGS4-Gao HTS=61*
CCCCCNC(=O)c1cc(S(=O)(=O)N2CCCC2)ccc1F,25,84,5,22*,65,84,3,100,98,102,99,90,RGS4-Gao HTS=84*
COc1ccc(NC(=O)Cn2nnc(-c3ccccc3NC(=O)c3ccco3)n2)cc1,14,105,35,103,103,106,x,x,x,x,x,x,
CSCCC(NC(=O)c1cccc([N+](=O)[O-])c1)C(=O)O (stereo unspecified),13,113,15,187*[activator],115,106,0,100,99,100,98,91,RGS4-Gao HTS=106*
O=C(O)CCCN1C(=O)/C(=C/c2ccncc2)SC1=S,x,u,40,137,104,151*[activator],-1,99,98,99,99,101,
N#C/C(=C\c1sc(N2CCOCC2)nc1-c1ccccc1)C(=O)Nc1cccc2ccccc12,12,417*[activator],312*,105,90,141,x,x,x,x,x,x,RGS4-Gao HTS=141*
Cc1cc(-c2ccccc2)nc(SCC(=O)N2CCCC2)n1,15,u,8,94,99,97,x,x,x,x,x,x,
O=C(NN=C(Cc1ccccc1)Cc1ccccc1)C1CC1,10,98,14,98,100,99,x,x,x,x,x,x,
Cc1cc(C)n(CC(=O)n2c3c(c4ccccc42)CCCC3)n1,44,x,x,x,x,x,2,102,102,103,103,83,
N#Cc1c(C(F)(F)F)cc(C2CC2)[nH]c1=O,23,184*[activator],85*,106,93,109,1,91,91,92,90,79,RGS4-Gao HTS=109*
Cc1ccc(C(=O)C2Oc3ccccc3C3CC(c4ccc(C)cc4)=NN23)cc1 (stereo unspecified),7,83,2,14,57*,79,-1,101,97,99,100,92,RGS4-Gao HTS=79*
CCOC(=O)c1nnsc1Nc1ccc(C)c(C)c1,13,118,16,111,109,116,x,x,x,x,x,x,
CCOc1ccccc1NC(=O)C(NCC1(N2CCCCC2)CCCCC1)c1ccccc1 (stereo unspecified),8,106,20,132,115,104,x,x,x,x,x,x,
S=C1N(c2ccccc2)C(c2ccccc2)N2CCCN12 (stereo unspecified),14,98,13,96,102,102,x,x,x,x,x,x,
CCCCN(C)C(=O)C1CCN(CCCc2ccccc2)CC1,15,170*[activator],291*,95,89,121,x,x,x,x,x,x,RGS4-Gao HTS=121*
COc1ccc(C(=O)CSc2n[nH]c(C)n2)cc1[N+](=O)[O-],14,u,14,102,99,102,x,x,x,x,x,x,
CC1CCCC(NC(=O)COC(=O)c2sc3ccccc3c2Cl)C1C (stereo unspecified),11,-6.9*,-5,0.2*,9.4*,4.5*,-1,99,96,100,100,98,
CC(C)(C)c1ccc(-c2nc(-c3ccncc3)no2)cc1,20,89,3,23*,75,81,x,x,x,x,x,x,RGS4-Gao HTS=81*
Cc1ccc(OCCSc2nnc(C)c(=O)n2N)cc1,11,100,9,102,99,104,x,x,x,x,x,x,
COc1ccc(C(F)(F)F)cc1NC(=O)c1nc2nc(C)cc(C(F)F)n2n1,31,33*,1,5,30*,38*,i,99,106,101,103,101,
